Screening data from PubChem BioAssay.
A selection: hits, their analogues and other compounds. The true share with any hit is near 0.9%.
APEX1 inh: inhibitors of human APE1 endonuclease; recombinant APE1, TAMRA/BHQ-2 abasic DNA cleavage fluorescence; Potency, µM (top dose mostly 65.8 µM), inactives show at the top dose activity change, negative = inhibition, actives largely listed as inhibitors; 0.35% of 350,000 active; AID 2517;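 further: plate controls were vehicle for no effect and reference inhibitor for full effect; nearly all actives have a fitted effect of over 55% in size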
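Substrate: short duplex with […] THF abasic site, 5'-TAMRA and 3'-BHQ-2, 50 nM final. APE1 at 0.75 nM, preincubated 15 min RT with compound. Fluorescence increase from first to third read measured activity.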
BLM inh: inhibitors of human Bloom syndrome helicase BLM. recombinant BLM DNA unwinding, fluorescence dequenching. Potency, µM (top dose mostly 56.1 µM), without a hit: top-dose activity change, negative = inhibition, most hits filed as inhibitors. 0.2% of 350,000 active;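 further: plate controls were vehicle for no effect and no enzyme for full effect; nearly all actives have a fitted effect of over 35% in size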
RECQ1 inh-1: blocks DNA unwinding by human RECQ1 | P46063 | RECQ1 DNA unwinding, red fluorescence kinetic read | Potency, µM (highest dose often 57.3 µM), without a hit: at the top dose activity, negative = inhibition, most hits filed as inhibitors | 0.54% of 240,000 active | AID 2549;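 further: plate controls were vehicle for no effect and no enzyme for full effect; nearly all actives have a fitted effect of over 30% in size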
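50 nM RECQ1T1 preincubated 15 min with compound in Tris pH 8.0 buffer with MgCl2, DTT, Tween-20 and 2.5 ug/ml poly(dI-dC); started with 200 nM TAMRA/BHQ-2 forked duplex and 2 mM ATP. Unwinding read as fluorescence (525/598 nm), two reads 2 h apart.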
KAT2A inh: GCN5L2 (KAT2A) acetyltransferase inhibition; Q92830; GCN5L2 HAT assay, ThioGlo1 CoA-SH fluorescence; Potency, µM (top dose mostly 58.9 µM), without a hit: at the highest dose activity change, negative = inhibition, hits mostly inhibitors; 0.21% of 390,000 active; AID 504327
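Compounds, pin-transferred from DMSO stocks, meet 20nM GCN5L2 for 15 min before the reaction begins with H3(1-25) peptide (75uM) and acetyl-CoA (70uM). Thiol-reactive ThioGlo1 reports CoA release over 20 min at room temperature.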
TDP1 inh: blocks human tyrosyl-DNA phosphodiesterase 1 | Q9NUW8 | recombinant TDP1, AlphaScreen DNA substrate cleavage | Potency, µM (doses to about 130 µM), without a hit: at the top dose activity change, negative = inhibition, hits mostly inhibitors | 0.28% of 350,000 active | AID 485290; further: nearly all actives have a fitted effect of over 40% in size
Target sequence (Q9NUW8 whole entry, looked up): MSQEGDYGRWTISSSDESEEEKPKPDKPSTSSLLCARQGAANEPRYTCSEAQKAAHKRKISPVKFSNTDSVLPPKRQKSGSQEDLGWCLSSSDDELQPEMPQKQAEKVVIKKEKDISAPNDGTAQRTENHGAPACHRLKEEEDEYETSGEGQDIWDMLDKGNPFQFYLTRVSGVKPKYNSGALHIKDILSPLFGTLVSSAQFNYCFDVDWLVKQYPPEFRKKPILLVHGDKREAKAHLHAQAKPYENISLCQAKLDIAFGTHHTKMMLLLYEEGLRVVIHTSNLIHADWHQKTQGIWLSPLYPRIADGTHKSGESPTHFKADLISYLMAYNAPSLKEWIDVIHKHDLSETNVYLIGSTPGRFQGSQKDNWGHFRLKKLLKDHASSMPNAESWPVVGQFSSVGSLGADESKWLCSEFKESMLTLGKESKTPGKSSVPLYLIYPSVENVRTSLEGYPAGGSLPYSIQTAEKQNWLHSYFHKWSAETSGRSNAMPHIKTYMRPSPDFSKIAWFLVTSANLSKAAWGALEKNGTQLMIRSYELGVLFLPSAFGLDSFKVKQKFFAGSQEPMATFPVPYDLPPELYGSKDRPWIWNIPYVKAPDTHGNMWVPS
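E. coli-derived human Tdp1, 1 nM final. Cpd preinc 15 min RT; substrate 15 nM final, 5 min RT; AS bead mix 10 ug/ml final, 10 min RT. Signal loss = tyrosine-FITC cleavage. No-enzyme wells = max signal.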
LMNA splice mod: LMNA splicing modulation. HeLa LMNA splicing GFP/RFP minigene ratio, 48 h. Potency, µM (titrated, usually from 46.1 µM), for inactives: at the top dose ratio change, negative = inhibition, actives largely listed as inhibitors. 0.01% of 200,000 active. AID 1487; active means well fitted inhibition curve with a large enough effect in the signal ratio, with a control signal flat, not every such curve was filed as active; inconclusive means small, poorly fitted or top-dose-only effect, or effect the other way, or a change in a side signal; the % refers to the signal ratio
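Read-out is the ratio of GFP to DsRed2 object intensity, acquired by 488 nm laser-scanning cytometry on HeLa lamin A-EGFP minigene reporter cells. Compound incubation 48 hrs at 37 °C in Opti-MEM with 2% FBS; DMSO 0.5% final.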
RECQ1 conf: confirmation of human RECQ1 helicase inhibitors | AID 2708 | shares compounds with RECQ1 inh-1 | RECQ1 helicase DNA unwinding, fluorescence | Potency, µM (top dose mostly 229 µM), inactives show at the highest dose activity change, negative = inhibition, usual class: inhibitors | 28% of 610 active; further: nearly all actives have a fitted effect of over 45% in size
ADP FP counter: counter-screen for RECQ1 inhibitors: ADP displacement. AID 2711. 27% of 530 active. Potency, µM (top dose mostly 228 µM), without a hit: at the top dose activity change, negative = inhibition, most hits filed as inhibitors. shares compounds with RECQ1 inh-1. ADP fluorescence polarization displacement counterscreen; further: nearly all actives have a fitted effect of over 45% in size
RECQ1 inh-2: RECQ1 helicase inhibition confirmed, round 2 | recombinant RECQ1 DNA unwinding, red fluorescence | 15% of 1,100 active | Potency, µM (highest dose often 119 µM), for the others: at the highest dose activity, negative = inhibition, usual class: inhibitors | shares compounds with RECQ1 inh-1; further: nearly all actives have a fitted effect of over 50% in size
An asterisk follows results filed as active; i = inactive; ? = inconclusive; . = no result given; + = active, no number; [ ] = another dose, or the depositor's remark. Unless noted, the call rests on the fitted dose curve; in most records, active means well fitted curve in the direction sought with a large enough effect; inconclusive means small, poorly fitted or top-dose-only effect, or another doubt; inactive means no such curve, though single readings can be large; an effect the other way counts as inactive or inconclusive. Unless noted, on the % scale 0 is the no-effect control and ±100 the full control effect; potency means the concentration at half of the fitted maximal effect.

SMILES	APEX1 inh	BLM inh	RECQ1 inh-1	KAT2A inh	TDP1 inh	LMNA splice mod	RECQ1 inh-2	others
C=C1CCN(C(Cc2ccccc2)C(=O)Nc2ccc(OC)cc2)S(=O)(=O)c2ccccc21 (configuration not stated)	-4%	-10%	i	.	4%	.	.
O=C(c1ccccc1)c1ccc(OCCOCCN2CCN(Cc3ccccc3)CC2)cc1	19%	-9%	?	-7%	-5%	-1%[46 µM]	2%
O=C(COC(=O)c1ccc(S(=O)(=O)N2CCOCC2)cc1)NC1CCCCCCC1	0%	0%	i	-5%	0%	-6%[46 µM]	.
COc1cc(F)c(S(=O)(=O)N2CCN(S(=O)(=O)c3ccc4c(c3)OCCO4)CC2)c(F)c1	.	.	.	.	1%	.	.
Cc1cccc(CNC(=O)Cc2csc3ccccc23)c1	.	-1%	.	-9%	-3%	.	.
O=C(N[C@@H]1C/C=C\C[C@H](CC(=O)N(CCO)Cc2ccccc2)C(=O)N[C@@H](Cc2ccccc2)COC1=O)OCC1c2ccccc2-c2ccccc21	-9%	.	.	-3%	0%	.	.
Cc1cc(C)c2nc(-c3ccccn3)cc(C(=O)Nc3ccc(S(=O)(=O)Nc4onc(C)c4C)cc3)c2c1	?	?	?	?	40µM*	?	?
CC[C@H](C)[C@H](NC(=O)[C@H](N)Cc1ccc(O)cc1)C(=O)N[C@@H](CC(N)=O)C(=O)N[C@@H](CC(C)C)C(=O)N[C@H](C(=O)N[C@@H](C(=O)N[C@@H](CCCN=C(N)N)C(=O)N[C@@H](CCC(N)=O)C(=O)N[C@@H](CCCN=C(N)N)C(=O)N[C@H](Cc1ccc(O)cc1)C(N)=O)[C@@H](C)O)[C@@H](C)CC	2%	4%	-13%	45%	7%	.	.
CCOC(=O)c1cc(-c2ccccc2)sc1NC(=O)CN1C(=O)NC(CC)(c2ccc(F)cc2)C1=O (configuration not stated)	1%	-8%	32µM*	4%	4%	9%	-21%
CCCN1C(=O)/C(=C/c2ccco2)SC1=Nc1ccc(OC)cc1	?	-21%	25µM*	-10%	11%	8%	-9%
CCn1c(=O)c(=O)[nH]c2cc(C(=O)N3CCN(c4ccccc4F)CC3)ccc21	0%	-3%	25µM*	-1%	2%	-4%	79µM*
CCc1ccc(N2C(=O)N(CC(=O)C(C)(C)C)c3ccccc3S2(=O)=O)cc1	.	-5%	.	-8%	6%	-8%[46 µM]	.
O=C(COC(=O)c1ccc(S(=O)(=O)N2CCc3ccccc3C2)cc1)NC1CCS(=O)(=O)C1 (configuration not stated)	0%	-3%	?	-9%	0%	.	?
Cc1ccc(-c2nn(CCC(=O)O)cc2CCC(=O)O)cc1	3%	0%	i	1%	3%	10%	.	RECQ1 conf=14%;ADP FP counter=?
Cc1ccc(S(=O)(=O)/N=C2/NC(=O)/C(=C\c3ccco3)S2)cc1	-11%	-5%	?	4%	-4%	-9%	-20%
CC(C)NS(=O)(=O)c1ccc(NC(=S)NC(=O)c2ccc(-c3ccccc3)cc2)cc1	-5%	-9%	?	-13%	4%	16%	-7%
CN1/C(=C\C(=O)COC(=O)Cn2nnc(-c3ccccc3)n2)C(C)(C)c2ccccc21	-10%	-15%	?	-14%	-1%	-2%	45µM*
Nc1cc2nc3ccccc3oc-2cc1=O	1%	-14%	?	1%	-8%	.	?
COc1ccc(-c2csc(NC(=O)c3ccc(S(=O)(=O)N4CCc5ccccc5C4)cc3)n2)c(OC)c1	17%	-4%	i	-11%	3%	?	.	RECQ1 conf=4%;ADP FP counter=-10%
COCCN(C(=O)COC(=O)COc1ccc2c(c1)CCC2)c1c(N)n(Cc2ccccc2)c(=O)[nH]c1=O	-7%	.	.	-3%	.	.	.
CC(C)(C)c1ccc(C(=O)NCC(=O)OC(C(=O)Nc2cc(C(F)(F)F)ccc2Cl)c2ccccc2)cc1 (configuration not stated)	.	.	.	.	0%	.	.
Nc1nc2c(ncn2COC(CO)CO)c(=O)[nH]1	32%	5%	-13%	-3%	-3%	?	.	RECQ1 conf=-4%[69.1 µM]
CCCCC1(C)OC(=O)C(=Cc2ccc(N(CC)CC)cc2)C(=O)O1 (configuration not stated)	-1%	-5%	-12%	-9%	-4%	2%	.
Cc1sc(NC(=O)c2ccco2)c(C(c2cccnc2)N2CCN(c3ccc(F)cc3)CC2)c1C (configuration not stated)	3%	-12%	40µM*	-13%	9%	?	?
Cc1cc(N2CCN(c3nc(-c4ccccc4)cs3)CC2)c2ccccc2n1	19%	-11%	8.9µM*	-5%	4%	-3%[46 µM]	-7%	RECQ1 conf=0%[114 µM];ADP FP counter=-2%[91.9 µM]
SMILES	APEX1 inh	BLM inh	RECQ1 inh-1	KAT2A inh	TDP1 inh	LMNA splice mod	RECQ1 inh-2	others
Cn1cnnc1SCC(=O)Nc1sc2c(c1C(N)=O)CCC2	?	?	32µM*	?	.	-1%	?
CCOC(=O)c1c(N2C(=O)Nc3cc(Cl)c(Cl)cc3N2O)sc2c1CCCCC2	-10%	-8%	?	?	3%	9%	20µM*
CC[C@@H](C)[C@H](NS(=O)(=O)c1cccc2ccccc12)C(=O)N[C@H](C=O)Cc1c[nH]c2ccccc12	-1%	.	-1%	-7%	17%	.	.
O=C(O)CCC(=O)N1CCc2cc(S(=O)(=O)N3CCCCC3)ccc21	6%	-3%	9%	?	2%	2%	.	RECQ1 conf=-2%;ADP FP counter=12%
Cc1cc(=O)c2c(O)c3c(O)cc(=O)c4c3c3c(cc(O)c1c23)C(C)(C)C=4O	6%	7.1µM*	1.8µM*	.	8%	.	i	RECQ1 conf=+;ADP FP counter=0.32µM*
CC(C)(C)[C@H]1COC(=O)[C@H](NC(=O)OCC2c3ccccc3-c3ccccc32)C/C=C\C[C@@H](CC(=O)N[C@H](CO)Cc2ccccc2)C(=O)N1	-16%	.	.	2%	-7%	.	.
O=C(Cc1cccs1)Nc1ccc(S(=O)(=O)Nc2ncccn2)cc1	?	-19%	?	-2%	.	14%	?
N#Cc1c(/N=C/c2ccc(-c3ccc(C(=O)O)c(Cl)c3)o2)sc2c1CCCC2	-8%	.	.	-6%	7%	.	.
